Tgondii IFNg = blocks Toxoplasma gondii growth in the presence of IFN-gamma; Toxoplasma gondii growth in IFN-gamma-treated host cells; hits give low values; activity change, negative = inhibition, % (test concentration not listed); hit rate 3.8% among 69,000; AID 1259416; in the data active means activity change below about -70%, passing the limit was not always enough;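 further: host cells are HeLa cells infected with Toxoplasma gondii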
* hit, by the source's call; i = inactive; ! = a repeat was not active. The entries come from a sample that favours hits as a whole.

SMILES	Tgondii IFNg
CC(C)(C)c1cc(CN2CCCN(C(=O)c3ccco3)CC2)[nH]n1	-1
O=C(NCc1noc(Cc2ccccc2)n1)c1cccc2ccnn12	7
CS(=O)(=O)N1CC(C(=O)Nc2nc(-c3ccccn3)cs2)Oc2ccccc21 (stereo not given)	-101*
Cc1cccc(NC(=O)CN2C(=O)CCc3cc(S(=O)(=O)N4CCCCC4C)ccc32)c1C (stereo not given)	30
COc1c(C)cnc(Cn2nc3n(C)c4ccccc4n3c2=O)c1C	13
Cc1cccc2[nH]c(CNC(=O)C(c3cccnc3)N3CCCC3)nc12 (stereo not given)	3
CC(N)CC(=O)NCc1cccnc1Oc1cccc(C(F)(F)F)c1 (stereo not given)	-7
CCc1ccccc1NC(=O)C(=O)NCCc1sc(-c2ccc(F)cc2)nc1C	-2
Cc1oc(-c2ccccc2)nc1CSc1nc2c(c(=O)[nH]1)CN(Cc1ccc(F)cc1)CC2	-18
CCOc1ccc(CC(=O)N2CCC(c3nn(C)c(=O)n3CC)CC2)cc1	4
Cc1cc(NC(=O)c2ccccc2)no1	79
O=C1c2ccccc2C2N1CCCN2S(=O)(=O)c1cccc(C(F)(F)F)c1 (stereo not given)	-44
CN(C)CCCN1c2ccccc2Sc2ccc(Cl)cc21	-81*!
O=C(COC(=O)c1cnccn1)c1ccc(C2CCCCC2)cc1	31
COc1ccc(C2c3[nH]c4ccccc4c3CCN2C(=O)c2ccc3c(c2)OCO3)cc1 (stereo not given)	-81*
CCOC(=O)c1coc(N2C[C@H]3C[C@H](O)[C@H](O)C[C@H]3C2)n1	5
Cc1ccc(C(=O)N2N=C3c4ccccc4S(=O)(=O)N3C2N2CCCCC2)cc1 (stereo not given)	-7
CC(C)(C)CN1CC2(CCN(C(=O)Cc3ccc(Cl)cc3)C2)C1	3
C/C(=C\c1cc(Cl)ccc1O)CN1CCN(c2ncc(F)cn2)CC1	-34
Cc1nc(-c2ccc(Cl)cc2)sc1CCNC(=O)C(=O)Nc1ccc2c(c1)OCCO2	65
CCOc1ccc(-c2noc(-c3c(O)c4ccc(F)cc4n(C)c3=O)n2)cc1	47
Cc1ccc(Cl)c(CN2CCN(c3cc(NCCO)ncn3)CC2)c1F	15
CSc1ccc(C2c3[nH]c4ccccc4c3CCN2C(=O)C2CC2)cc1 (stereo not given)	74
CN(C)CCCCC(=O)Nc1ccc(NC(=S)NC(=O)c2ccc(C(C)(C)C)cc2)cc1	11
O=C(Nc1cccc2c1CCCC2)c1cccc(CN2CC[C@H](O)C2)c1	4
SMILES	Tgondii IFNg
CC(C)n1c2ccccc2c2c1cc(C(=O)NC1CC1)n2S(C)(=O)=O	135
C=CCOc1ccc(CNc2ccc3[nH]c(=O)[nH]c3c2)cc1OC	-9
CC(c1ccc2c(c1)OCCO2)N(C)Cc1ncccc1C(=O)O (stereo not given)	-38
CC1CN(c2ncc(C(=O)OCc3ccccc3)c(C(F)(F)F)n2)CC(C)O1 (stereo not given)	-116*
Cc1ccc(OC(=O)c2ccc(NC(=O)c3ccccc3)cc2)cc1	-2
COc1ccc(CNC(=O)N(C)C[C@@H]2OCc3ccccc3-c3c(n(C)c4ccccc34)C(=O)N([C@H](C)CO)C[C@H]2C)cc1	-48
Cc1nc(CN2CCOCC3(CNCCO3)C2)cs1 (stereo not given)	-90*
CCc1cc(CN(C)C2CCN(C(=O)c3ccccn3)CC2)on1	-1
COc1ccc2c(c1)NC1(CCN(C(=O)Nc3ccc(Br)c(C)c3)CC1)c1cccn1-2	66
C#C[C@]1(O)CCC2C3CCc4cc(OC)ccc4C3CC[C@@]21C (stereo not given in full)	5
COc1cc(OC)c(NC(=O)c2nc(Nc3ccc(Cl)cc3)c3ccccc3n2)cc1Cl	-48
Cc1ccc(S(=O)(=O)Nc2ccc(-c3nc4ccccc4[nH]3)cc2)cc1	-81*
CCOc1ccc(C(=O)NC2CCN(S(=O)(=O)c3ccccc3)CC2)cc1	-84*
Cc1cccc(C(=O)Nc2nc(-c3ccccc3)c(-c3ccccc3)s2)c1	-72*
COC(=O)c1c(NCc2ccccc2Br)c2cc(F)ccc2[nH]c1=O	-40
COc1ncccc1NC(=O)c1cc(-c2cnc(N3CCCC3)nc2)cn1CC1CC1	-45
CN(C)C(=O)c1cccc(-c2ccc3c(c2)[C@@H]2[C@@H](CCN2C(=O)Cc2ccccc2)[C@@H](CO)N3)c1	-55
CC1CCN(C(=O)COc2ccccc2-c2[nH]cnc2-c2ccccc2)CC1	-26
C=CCN1C(=O)CCCC12CCCN(C(=O)c1cccc3cccnc13)C2 (stereo not given)	89
C[C@H](CO)N1C[C@H](C)[C@H](CN(C)Cc2ccc(Cl)c(Cl)c2)Oc2c(NS(=O)(=O)c3ccc(F)cc3)cccc2C1=O	-85*
Cc1nc(N2CCCC(NC(=O)c3cccc4c3C(=O)N(C)C4)C2)[nH]c(=O)c1C (stereo not given)	-2
C[C@H](O)C#Cc1ccc([C@@H]2[C@H](CO)N3CCCCN(C(=O)c4ccc5c(c4)OCO5)C[C@@H]23)cc1	7
Cc1ccc(C)c(CNC(=O)c2nc(N3CCOCC3)c3ccccc3n2)c1	-87*
CCc1ccc(NC(=O)CN2C(=O)CCc3cc(S(=O)(=O)N4CCC(C)CC4)ccc32)cc1	-77*
CCc1ccn2cc(-c3cc(-c4ccccc4)no3)nc2c1	-81*
SMILES	Tgondii IFNg
CC(C)c1cc(C(=O)NCc2nc(-c3ccccc3)no2)n(C)n1	-100*
CCCN1C(=O)CCc2cc(NC(=O)c3cc(SC)ccc3Cl)ccc21	11
O=C(COc1ccc(Cl)cc1)N1CCC2(CC1)Nc1ccc(Cl)cc1-n1cccc12	70
O=C(Cn1nnc(-c2ccccc2)n1)NCc1cc(Cl)c2c(c1)OCCCO2	3
Cc1cccc(-c2ccc([C@@H]3[C@@H](CO)N4C(=O)CN(C(=O)c5ccc6c(c5)OCO6)C[C@H]34)cc2)c1	-43
CCN(Cc1noc(C)n1)C(=O)CCc1c[nH]c2ccccc12	2
C[C@@H]1CN([C@@H](C)CO)S(=O)(=O)c2ccc(-c3ccncc3)cc2O[C@H]1CN(C)S(C)(=O)=O	72
O=C(Sc1ccc(Cl)cc1)c1ccc(-c2cccs2)s1	-104*
CCn1c(CC2CCNCC2)nn(CC2CC(c3ccccc3)=NO2)c1=O (stereo not given)	-3
O=C1COC2(CCN(C(=O)c3ccno3)CC2)CN1	i
Cc1noc(C)c1NC(=O)Nc1ccc2c(c1)C(=O)N([C@H](C)CO)C[C@H](C)[C@@H](CN(C)S(=O)(=O)c1cccs1)OCCCC[C@@H](C)O2	157
c1ccc(Nc2ncnc3ccccc23)cc1	-61
COc1cncc(C(=O)Nc2ccc(C)c(F)c2)c1	-15
COc1c[nH]c(C(=O)N2CCCC(c3[nH]ncc3-c3ccccc3)C2)cc1=O (stereo not given)	3
O=C(c1ccc(F)cc1)N1CCC2(CC1)Nc1ccccc1-n1cccc12	29
Cc1ccc2c(CC(=O)NCCC3CN(C)CCO3)coc2c1 (stereo not given)	0
CN(C)C(=O)[C@H]1[C@H](CO)[C@H]2Cn3c(ccc(C4=CCCC4)c3=O)[C@@H]1N2S(=O)(=O)c1cn(C)cn1	-3
Cc1cccc(-c2nc3cnccn3c2NCCC(=O)N2CCCC(C)C2)c1 (stereo not given)	38
O=C(c1cccc2[nH]cc(CN3CCCC3)c12)N1CCN(c2ccccn2)CC1	4
Cc1nn(-c2ccccc2)nc1C(N)=O	-8
CCOC(=O)Cc1c(SC)c2ccccc2n1C	0
CC(C)c1csc(C(=O)N2CCC(OCc3cccnc3)CC2)n1	-51
CCc1cc(CN(C)C(=O)C2CC(=O)N(c3cccc(O)c3)C2)on1 (stereo not given)	0
COc1cc(C(=O)Oc2ccc(C3CCCCC3)cc2)cc(OC)c1OC	-94*
